esBAF inh = Bmi1 luciferase reporter increase in mESCs, primary screen, esBAF inhibitor project, mouse ES cells, Bmi1 luciferase knock-in, single point; 24 h; 100% = twice the neutral-well signal; reporter increase, % at 12.5 µM; 2% of 350,000 active; AID 602393, 2012; in the data active means activation above about 40%; inconclusive means no clear call, values can overlap the other calls;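 further: 0% = median of the plate's neutral control wells and 100% = double that signal; a rise in the Bmi1 reporter signal indicates esBAF inhibition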
DYRK1A inh = rat Dyrk1A kinase inhibitors, primary screen, biochemical, single point, plate reader; Dual specificity tyrosine-phosphorylation-regulated kinase 1A (Rattus norvegicus), Q63470; ADP-Glo luminescence, NFATc1 peptide; inhibition, % at 12.5 µM; 0.43% of 310,000 active; in the data active means inhibition above about 50%;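 further: plate controls were vehicle with enzyme for no effect and no enzyme for full effect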
dFosB act = activators of delta FosB homodimer, primary screen, biochemical, fluorescence polarization, TAMRA-CDK5 oligo, single point | activation, % at 25 µM | purified delta FosB; percent of positive-control signal above neutral wells | 0.99% of 340,000 active | Protein FosB (Mus musculus), P13346;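 active means mean activation above about 17%, with every replicate also reaching it, limit read from the data, passing the limit was not always enough; inconclusive means only one of the two conditions met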
CDK5 inh = inhibitors of human CDK5/p35 kinase, primary screen, biochemical, single concentration | 0.01% of 330,000 active | inhibition, % at 10 µM | Cyclin-dependent kinase 5 (Homo sapiens) + Cyclin-dependent kinase 5 activator 1 (Homo … | Recombinant CDK5/p35, ADP-Glo luminescence, 60 min;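 active means highest replicate inhibition of at least 50% and at least 75% of replicates reaching 50%; inconclusive means only one of the two criteria met; inactive means both criteria failed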;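 further: plate controls were DMSO neutral control for no effect and GW8510 at 10 µM for full effect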
Target sequence (Q00535 whole entry, looked up): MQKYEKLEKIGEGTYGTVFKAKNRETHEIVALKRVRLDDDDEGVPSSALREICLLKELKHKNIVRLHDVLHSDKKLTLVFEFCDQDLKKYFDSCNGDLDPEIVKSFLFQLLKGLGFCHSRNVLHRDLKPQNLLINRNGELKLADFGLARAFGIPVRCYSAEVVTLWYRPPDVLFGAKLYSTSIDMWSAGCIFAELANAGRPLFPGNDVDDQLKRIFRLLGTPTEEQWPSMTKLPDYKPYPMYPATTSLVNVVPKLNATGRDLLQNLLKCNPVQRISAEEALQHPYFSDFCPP
Target sequence (Q15078 whole entry, looked up): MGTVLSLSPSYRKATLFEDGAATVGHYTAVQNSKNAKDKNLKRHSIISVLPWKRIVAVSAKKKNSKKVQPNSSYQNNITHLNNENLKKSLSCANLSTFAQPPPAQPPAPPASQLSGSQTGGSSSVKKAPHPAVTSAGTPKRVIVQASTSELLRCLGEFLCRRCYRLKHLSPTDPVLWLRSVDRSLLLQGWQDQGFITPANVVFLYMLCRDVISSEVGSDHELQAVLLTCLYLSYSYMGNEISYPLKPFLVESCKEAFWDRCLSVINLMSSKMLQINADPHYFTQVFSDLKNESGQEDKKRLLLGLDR
Rtt109 Vps75 = inhibitors of C. albicans Rtt109/Vps75 HAT, primary screen, biochemical, ThioGlo CoA-SH fluorescence, plate reader. inhibition, % at 34.9 µM. purified Rtt109/Vps75, 4 h. Histone acetyltransferase RTT109 (Candida albicans (strain SC5314 / ATCC MYA-2876)), …. 0.16% of 330,000 active. AID 540336, 2011;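 active means inhibition of at least 50% in every replicate; inconclusive means best replicate reaches 50% inhibition but some replicates fall short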
SMARCA2 activ = SMARCA2 (BRM) function activators, primary screen, cell-based, luminescence, high throughput. AID 652017, 2013. 1% of 370,000 active. MG213 cells, MMTV-luciferase reporter, dexamethasone, overnight. activation, % at 9.1 µM; in the data active means activation above about 7.8%;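 further: 0% = vehicle wells and 100% = reference activator wells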
Numbers without * were called inactive; ? = inconclusive; / = not tested or not shown. Compounds with a hit are over-represented: about 3.2% of the library has one in this group of screens.

SMILES	esBAF inh	DYRK1A inh	dFosB act	CDK5 inh	Rtt109 Vps75	SMARCA2 activ
CSc1ccccc1NC(=O)COc1ccc(Cl)cc1C	/	2	-2	1	14	4
COC(=O)C[C@@H]1CC[C@@H]2[C@@H](COc3ccc(NS(=O)(=O)c4ccc(C)cc4)cc3C(=O)N2C)O1	8	/	/	/	/	/
C[C@@H]1CCCCO[C@H](CN(C)C(=O)Nc2cccc3ccccc23)[C@H](C)CN([C@@H](C)CO)C(=O)c2cc(NC(=O)CCC(F)(F)F)ccc2O1	45*	/	/	/	/	/
Cc1cc2ncn(C(=O)N3CCCCC3)c2cc1C	24	6	-5	1	4	0
CNC[C@@H]1OCCCC[C@H](C)Oc2ccc(NC(=O)c3ccncc3)cc2C(=O)N([C@H](C)CO)C[C@@H]1C	-4	/	/	/	/	/
Cc1noc(C)c1S(=O)(=O)Nc1ccc2c(c1)C(=O)N([C@H](C)CO)C[C@@H](C)[C@H](CN(C)C(=O)CCC(F)(F)F)OCCCC[C@@H](C)O2	10	/	/	/	/	/
O=C(Nc1ccc(-c2nc3c(ccc4ccccc43)o2)cc1)c1ccco1	50*	11	3	1	8	2
COC(=O)Cn1ncc2c(C)n(Cc3ccccc3)c(C)c2c1=O	52*	-6	-5	-1	8	1
O=C(C[C@@H]1CC[C@@H]2[C@H](COC[C@@H](O)CN2Cc2ccc(Oc3ccccc3)cc2)O1)N1CCCCC1	-6	/	/	/	/	/
CCN(CC)c1ccc(/C=C2\SC(N)=NC2=O)cc1	49*	7	-2	1	-2	5
O=C(Nc1ccc(C(=O)N2CCCCC2)cc1)Nc1cccc(Cl)c1	86*	13	-3	-1	-5	3
CO[C@H]1CN(C)C(=O)c2ccc(NC(C)=O)cc2OC[C@H](C)N(C(=O)c2ccncc2)C[C@@H]1C	-21	/	/	/	/	/
COc1cc(C2NC(=O)C(C#N)=C(Nc3cccc(C)c3)S2)ccc1O (stereo unspecified)	/	5	2	2	147*	3
Cc1cc2oc(C(=O)Nc3cccnc3)c(C)c2cc1C	78*	-1	1	-2	-10	2
COc1ccc2c(-c3ccc(OCCN4CCCCC4)cc3)c(-c3ccccc3OC)sc2c1	-16	0	48*	-2	-6	/
N/C(=N\OC(=O)c1ccoc1)c1ccc(Br)cc1	44*	-4	2	-2	1	7.8*
O=C(CCS(=O)(=O)Cc1ccccc1)Nc1ncc([N+](=O)[O-])s1	42*	-7	-5	2	-9	0
C[C@H](CO)N1C[C@H](C)[C@@H](CN(C)S(=O)(=O)c2ccccc2)Oc2ncc(/C=C/c3ccccc3)cc2C1=O	7	/	/	/	/	/
C[C@@H](CN1CCC[C@H]1CN1C(N)=NC[C@@H]1Cc1ccccc1)N1C[C@@H](Cc2ccccc2)N(CCc2ccc(Cl)c(Cl)c2)C1=N	-6	9	6	2	59*	/
COCCN=C1Sc2nc3ccc(C)cc3cc2CN1Cc1ccco1	54*	1	-24	-1	13	3
O=C(COc1ccccc1Cl)N1CCc2ccccc21	64*	2	-3	0	-3	5
O=C(Nc1ccc2c3c(cccc13)CC2)c1ccc(Br)o1	79*	-2	-2	0	-6	3
CCC(C)c1ccc(C2C3=C(Nc4nc(N)[nH]c(=O)c42)c2ccccc2C3=O)cc1 (stereo unspecified)	-18	-1	33*	-2	0	-2
COc1ccc(CNC[C@@H](CCCCN(C)Cc2ccc(OC)cc2)N2C[C@H](c3ccccc3)N(CCc3ccc(Cl)c(Cl)c3)C(=O)C2=O)cc1	-88	8	46*	0	19	/
CC(C)NC(=O)Nc1ccc2c(c1)C(=O)N([C@H](C)CO)C[C@H](C)[C@@H](CN(C)S(=O)(=O)c1cccs1)OCCCC[C@@H](C)O2	-3	/	/	/	/	/
SMILES	esBAF inh	DYRK1A inh	dFosB act	CDK5 inh	Rtt109 Vps75	SMARCA2 activ
Cc1ccc(-c2cc(-c3cccc(F)c3)n[nH]2)c(O)c1	56*	1	-7	0	2	-1
COc1ccc(-n2c(C)cc(C3=NNC(=NC4CC4)SC3)c2C)cc1	/	3	-9	1	0	9.8*
C/C(=N/NC(=O)c1ccoc1C)C12CC3CC(CC(C3)C1)C2	57*	0	0	1	-20	7
CCC(=O)N1C[C@H](O)COC[C@H]2O[C@@H](CC(=O)NCC3CCCCC3)CC[C@@H]21	3	/	/	/	/	/
COc1ccccc1OCC(=O)Nc1ccc2c(c1)OCCO2	45*	1	4	-4	6	2
Brc1ccc(-c2nnc(-c3ccc4c(c3)OCO4)o2)o1	-3	7	-3	0	4	7
COc1ccc(S(=O)(=O)N(C)C[C@H]2Oc3ccc(NC(=O)C4CC4)cc3CC(=O)N([C@H](C)CO)C[C@@H]2C)cc1	7	/	/	/	/	/
C[C@H](CO)N1C[C@H](C)[C@H](CN(C)C(=O)CCC(F)(F)F)OCCCC[C@H](C)Oc2ccc(NC(=O)CCCN(C)C)cc2C1=O	3	/	/	/	/	/
O=C(NCCc1ccc(F)cc1)NC12CC3CC(CC(C3)C1)C2	72*	/	-1	-1	-4	3
CNC[C@H]1OCCCC[C@@H](C)Oc2ccc(NC(=O)c3ccncc3)cc2C(=O)N([C@@H](C)CO)C[C@H]1C	-3	/	/	/	/	/
COc1ccc(NC(=O)c2cccc(OS(=O)(=O)N(C)C)c2)cc1	26	2	-8	-1	-4	2
CC1CCN(C(=O)COC(=O)c2ccc3c(c2)OCO3)CC1	48*	/	-2	0	-4	2
CCOC(=O)c1cccc(NC(=O)c2cnc3ccccc3n2)c1	53*	37	-3	0	4	5
CN(C)C(=O)C[C@@H]1C[C@H]2c3cc(NS(C)(=O)=O)ccc3O[C@H]2[C@H](CO)O1	0	/	/	/	/	/
COc1ccc(-c2cc(-c3cc(F)ccc3O)[nH]n2)cc1OC	?	12	6	1	-3	1
Cc1cc(NC(=O)CCCN2C(=O)/C(=C/c3ccccc3Cl)SC2=S)no1	-12	2	37*	1	-8	-3
C[C@@H]1CN([C@@H](C)CO)C(=O)Cc2cc(NC(=O)Nc3cccc4ccccc34)ccc2O[C@H]1CN(C)Cc1ccncc1	-3	/	/	/	/	/
Cc1ccc(-c2cc(NC(=O)c3ccccc3)on2)cc1	60*	1	-5	10	1	1
Clc1cccc(Cl)c1Cn1ccc(C2CC2)n1	/	/	1	0	2	7.9*
CN1C(=O)c2cc(NC(=O)Cc3ccccc3)ccc2OC[C@H]2O[C@@H](CC(=O)O)CC[C@H]21	0	/	/	/	/	/
C[C@H]1CN([C@@H](C)CO)C(=O)c2cccc(NS(=O)(=O)c3ccc(Cl)cc3)c2O[C@@H]1CN(C)Cc1ccc(Cl)c(Cl)c1	1	/	/	/	/	/
COCC(=O)Nc1ccc2c(c1)OC[C@H](C)N(CCc1ccccc1)C[C@H](C)[C@H](OC)CN(C)C2=O	1	/	/	/	/	/

Screening results from PubChem.
